According to PubChem BioAssay (NCI):
“And” between values parts separate entries of the source, which are not always exact repeats. Equal values may be shown once. Compounds without any hit were thinned out: in the full panel of roughly 79,000, 15% have a hit. The source made the active and inactive calls. Cut-off read from the data, not from the text of the source: active = growth inhibition above about 70%; inactive = the rest.

Legend:
[1] = NCI Yeast Anticancer Drug Screen. Data for the rad50 strain (AID 155);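 note: 0% = growth of vehicle-only cultures of the same strain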; conditions: S. cerevisiae rad50 strain growth inhibition, stronger effect = higher value; at 50.0 µM unless noted
Procedure, shortened: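 Relative growth inhibition (compound vs vehicle) was measured in yeast with a defined repair-gene alteration.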

[2] = NCI Yeast Anticancer Drug Screen. Data for the mec2-1 strain (AID 157); conditions: S. cerevisiae mec2-1 strain, stronger effect = higher value; at 50.0 µM unless noted
Procedure, shortened: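 mec2-1 yeast strain, carrying an alteration in DNA damage repair or cell cycle control, was exposed to compounds; growth inhibition was measured relative to vehicle-treated controls.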

[3] = NCI Yeast Anticancer Drug Screen. Data for the sgs1 mgt1 strain (AID 161);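 note: 0% = growth of cultures given vehicle only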; conditions: S. cerevisiae sgs1 mgt1 strain, stronger effect = higher value; at 50.0 µM unless noted
Procedure, shortened: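 Yeast cells carrying a defined DNA-repair defect were exposed to test compounds. Growth inhibition was measured relative to vehicle-treated controls.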

[4] = NCI Yeast Anticancer Drug Screen. Data for the cln2 rad14 strain (AID 165);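 note: 0% = growth equal to vehicle treated cultures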; conditions: S. cerevisiae cln2 rad14 strain, stronger effect = higher value; at 50.0 µM unless noted
Procedure, shortened: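 Yeast carrying cln2 and rad14 alterations (cell cycle control and DNA damage repair) were exposed to compounds. Growth inhibition was measured against vehicle-treated controls.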

[5] = NCI Yeast Anticancer Drug Screen. Data for the bub3 strain (AID 167); conditions: S. cerevisiae bub3 mutant strain, stronger effect = higher value; at 50.0 µM unless noted
Procedure, shortened: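 Screening used yeast with an engineered genetic alteration affecting cell cycle control. Compound-exposed cultures were compared with vehicle cultures, and reduced growth was taken as inhibition.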

[6] = NCI Yeast Anticancer Drug Screen. Data for the mlh1 rad18 strain (AID 175); conditions: S. cerevisiae mlh1 rad18 strain growth inhibition, stronger effect = higher value; at 50.0 µM unless noted
Procedure, shortened: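 Growth inhibition of the yeast strain was measured after compound exposure and expressed relative to vehicle-treated controls. The strain carries defined defects in DNA damage repair.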

Measured: growth inhibition

c1ccc(CC2=NCCO2)cc1
inactive: [1] -5.55% | [2] 2.25% | [3] -3.3% | [4] -33% | [5] 3.85% | [6] -25.9%

COc1ccc(COC(=O)Nc2ccccc2F)c(OC)c1OC
inactive: [1] 3.15% | [2] -9.55% | [3] 30.7% | [4] -3.55% | [5] 26.6% | [6] 16.7%

C1CCCC(=NN=C2CCCCCCC2)CCC1
inactive: [1] 29% | [2] 21.6% | [3] 13.4% | [4] -16.6% | [5] -10.2% | [6] 14.7%

CCOC(=O)c1ccc(N=Cc2ccc(N(CCC#N)CCC#N)cc2)cc1
inactive: [1] 9.35% | [2] 1.65% | [3] -7.25% | [4] 3.7% | [5] -1.5% | [6] -7.45%

Cc1ccc(C(=O)O)c(/C=C2\Cc3cc(C)cc(C)c3C2=O)c1
inactive: [1] 21.1% | [2] 14.8% | [3] 24.6% | [4] 16.6% | [5] 9.85% | [6] 29.7%

Cc1cccc(/C=N/NC(=S)NC(C)(C)C)n1
inactive: [1] -17.4% | [2] -32.4% | [3] -4.45% | [4] 0.1% | [5] 15.8% | [6] -27.1%

COC1OC(CO)C(O)C1OS(C)(=O)=O (centres undefined)
inactive: [1] -11.7% | [2] -4.25% | [3] -10.3% | [4] -1.2% | [5] -4.45% | [6] -8.3%

CCOC(=O)O/C(=C\c1ccc(OC)cc1)c1c(OC(=O)OCC)n(C(=O)OCC)c2ccccc12
inactive: [1] -13.1% | [2] -4.3% | [3] 7% | [4] 9.95% | [5] 12.7% | [6] 4.05%

Oc1ccc(/C=C\c2cnccn2)cc1
inactive: [1] 27.6% | [2] 7.3% | [3] 0.45% | [4] 5.55% | [5] 30.8% | [6] 7.6%

Cc1ccc([N+](=O)[O-])cc1NS(=O)(=O)c1cc(Cl)c(Cl)cc1Cl
inactive: [1] 19.8% | [2] 36.6% | [3] 49.2% | [4] -8.5% | [5] 1.2% | [6] 61.2%

COc1ccc2c(O)c(Oc3ccccc3)c(=O)oc2c1
inactive: [1] 0.5% | [2] 5% | [3] 4.25% | [4] 30.9% | [5] 15.3% | [6] 13.1%

COc1cc(Cc2nccc3cc(OC)c(OC)cc23)c(C(C)=O)cc1OC
inactive: [1] 21.9% | [2] -22.9% | [3] 19.1% | [4] 14.1% | [5] 22% | [6] 22.4%

CCOC(=O)Cc1nc(/C(C#N)=C/c2ccco2)[nH]c(=O)c1C#N
inactive: [1] 2.4% | [2] 7.8% | [3] 30.9% | [4] 34.2% | [5] 8.15% | [6] 39.6%

Cc1ccc2c(-c3cccc4ccccc34)c3ccccc3cc2c1
inactive: [1] 5.45% | [2] 9.65% | [3] -12% | [4] -8.4% | [5] 8.95% | [6] -7.75%

Cc1ccc(N2C(=O)C3CSCN3C2=O)cc1 (centres undefined)
inactive: [1] 31.2% | [2] 19.8% | [3] 6.85% | [4] 4.9% | [5] 9% | [6] 6.25%

CSCCCCC(N)C(=O)O (centres undefined)
inactive: [1] 0.05% | [2] 3% | [3] -0.9% | [4] -14% | [5] 12.4% | [6] -3.85%

C[C@H](C(=O)O)C(=O)NC(=O)N(Cc1ccccc1)N=O
inactive: [1] -24% | [2] -24.6% | [3] -26.8% | [4] 14.3% | [5] -1.25% | [6] -8.3%

COc1cc(OC)c(-c2nc3ccccc3c(=O)o2)cc1OC
inactive: [1] 4.9% | [2] 1% | [3] -3.65% | [4] 0.9% | [5] -0.75% | [6] 7.75%

O=[N+]([O-])c1ccc(/C(=C\c2ccc(-c3ccccc3)o2)S(=O)(=O)c2ccccc2)o1
inactive: [1] 26.2% | [2] -17.5% | [3] -5.1% | [4] 23.6% | [5] -1.2% | [6] 2.25%

FC(F)(F)c1ccc2ccc3ccc(Cl)cc3c2c1
inactive: [1] -7.5% | [2] -24% | [3] -4.3% | [4] -10.4% | [5] 21.6% | [6] -6.55%

O=Cc1ccc(N2CCOCC2)cc1
inactive: [1] 9.2% | [2] -2.1% | [3] -11.2% | [4] -29.6% | [5] -18.9% | [6] 1.95%

Cc1c2c(c(C)c3c1C(=O)c1cc4c(cc1C3=O)OCO4)OC(C)(C)O2
inactive: [1] 14.3% | [2] 0.35% | [3] 21.4% | [4] 8.95% | [5] 11.6% | [6] 23.1%

O=C(O)CSc1nc2ccccc2[nH]1
inactive: [1] 3.5% | [2] 1.55% | [3] -36% | [4] -13.9% | [5] -35.4% | [6] 10%

CCN(CC)CCOc1cccc(NC(=O)CN(CC)CC)c1
inactive: [1] -8.2% | [2] -25.8% | [3] 15.3% | [4] 1.4% | [5] 17% | [6] 1.65%

COc1ccc(NC(=S)N/N=C(\C)c2ccccn2)cc1
inactive: [4] 35.4%
active: [1] 81.5% | [2] 91.8% | [3] 94% | [5] 80.1% | [6] 84.8%

O=C(c1ccccc1)c1cccc(C(=O)c2ccccc2)c1
inactive: [1] -2.1% | [2] -11.3% | [3] -12.9% | [4] 4.65% | [5] 7.35% | [6] -16.6%

C=C1C(=O)C23CC1CCC2C12CO[C@H](O)[C@H]1C(C)(C)[C@H](OC(C)=O)C[C@H]2OC3=O (some centres undefined)
inactive: [1] 4.75% | [2] 4.15% | [3] 1.8% | [4] 6.1% | [5] 0.85% | [6] -76.2%

CCOC(=O)C(=CNc1ccc(OC)cc1[N+](=O)[O-])C(=O)OCC
inactive: [1] 11.7% | [2] 7.85% | [3] 11.6% | [4] 0.3% | [5] 11.3% | [6] 15.1%

N/N=C1\CC2C3CC4(OCCO4)C4C3CC2C14 (centres undefined)
inactive: [1] 1.6% | [2] -4.7% | [3] 1.75% | [4] 6.55% | [5] -7.6% | [6] 0.15%

COc1ccc(C=C(C(=O)O)C(=O)O)cc1
inactive: [1] 30.1% | [2] -11.6% | [3] -8.15% | [4] 17.8% | [5] 22% | [6] 29.6%

CC(C)c1cccc(C(C)C)c1NC(=O)C(=O)Cc1nc2ccc([N+](=O)[O-])cc2[nH]c1=O
inactive: [1] 26.6% | [2] 19.6% | [3] 34.6% | [4] 25.3% | [5] 24.6% | [6] 40.8%

CC1CC(=O)Nc2nc3ccccc3n21 (centres undefined)
inactive: [1] 7.15% | [2] 6.65% | [3] -25.2% | [4] -44.9% | [5] -21.8% | [6] -28.8%

O=C(/C=C/c1ccccc1)c1ccc(I)cc1
inactive: [1] 11.7% | [2] -1.25% | [3] 9.6% | [4] -8.2% | [5] 5.25% | [6] 1.5%

CC(CCCCCOC(=O)Nc1ccccc1)OC(=O)Nc1ccccc1 (centres undefined)
inactive: [1] 6.2% | [2] -12.3% | [3] -3.1% | [4] 0.75% | [5] 1.15% | [6] 2.6%

CCN(CCNS(C)(=O)=O)c1ccc(N)c(C)c1
inactive: [1] -15.3% and -11.2% | [2] -17.2% and -6.1% | [3] -23.1% and -14.5% | [4] 1.5% and -19.1% | [5] -17.9% and 1.95% | [6] -4.05% and 6.35%

CS(=O)(=O)c1ccc(/C(=N/N)c2ccccc2)cc1
inactive: [1] 1.65% | [2] 9.65% | [3] 9.2% | [4] 28.2% | [5] 13.5% | [6] 17.4%

Cc1cccc(NC(=O)N(C(C)C)C(C)C)c1
inactive: [1] -16.4% | [2] -38.2% | [3] -3.55% | [4] 2.8% | [5] 5.8% | [6] -27.6%

Cc1ccc(NC(=O)Oc2ccc(-c3ccccc3)cc2Br)c(Br)c1
inactive: [1] 52.1% | [2] 58% | [3] 54.6% | [4] 40% | [5] 51.9% | [6] 53.7%

Oc1ccc(O)c(CNc2ccc(C(O)C(F)(F)F)cc2)c1 (centres undefined)
inactive: [1] 14.9% | [2] 9.2% | [3] 16.8% | [4] 6.45% | [5] 22.1% | [6] 15.9%
